Results on 27 compounds are retold here after PubChem BioAssay (EPA / NIEHS).

Several values for one entry are separate records, joined by “and”; a condition that tells them apart may be missing. Identical values can stand only once. More than one record can exist for a structure, and the calls need not agree. Activity calls are given as the source filed them. How the source made its calls: active means hit-call score of the fitted dose curve at least 0.9, where 1 is the maximum; inactive means score below 0.9.

Read-out in the assay: Vascular endothelial growth factor receptor 2 (Homo sapiens) (UniProt P35968)
Put plainly: BSK_4H_VEGFRII: BioMAP Diversity Plus: 4H Assay for Vascular endothelial growth factor receptor 2 (VEGFR2) Biomarker Activity (AID 2283031). Conditions: primary human endothelial cells (HUVEC); actives raise or lower the signal. How it is done: BSK_4H is a cell-based, multiplexed-readout assay that uses umbilical vein endothelium, a human vascular primary cell, with measurements taken at 24 hours after chemical dosing in a 96-well plate.BSK_4H_VEGFRII is an assay component measured in the BSK_4H assay. It measures VEGFRII antibody related to regulation of gene expression using ELISA technology.Data from the assay component BSK_4H_VEGFRII was analyzed into 1 assay endpoint. This assay endpoint, BSK_4H_VEGFRII, was analyzed with bidirectional fitting relative to DMSO as the negative control and baseline of activity. Using a type of binding reporter, gain or loss-of-signal activity can be used to understand changes in the signaling as they relate to the gene KDR. Furthermore, this assay endpoint can be referred to as a primary readout, because this assay has produced multiple assay endpoints where this one serves a signaling function. To generalize the intended target to other relatable targets, this assay endpoint is annotated to the kinase intended target family, where the subfamily is receptor tyrosine kinase.
The levels of cell surface (or secreted, indicated by the prefix "s") biomarker endpoints were measured by ELISA. Overt cytotoxicity to cells in confluent adherent cultures (all systems other than the BT system) was assessed by measuring total protein levels using sulforhodamine B (SRB) staining in parallel cultures at the time of biomarker measurements, indicated as SRB endpoints. For proliferation assays for adherent cell types, individual cell types are cultured at sub-confluence and relative cell numbers quantified by SRB staining at time points optimized for each system (48 h: 3C and CASM3C systems; 72 h: BT and HDF3CGF systems; 96 h: SAg system). SRB was performed by staining cells with 0.1% SRB after fixation with 10% TCA and reading wells at 560 nm.Viability and proliferation of PBMC (T cells) was quantified by Alamar Blue reduction for the SAg and BT systems. For PBMC viability (referred to as PBMC Cytotoxicity within the assay endpoint names), cells were plated (75,000/well in a 96-well plate) and then chemical samples added for 1 h before addition of activators, SEB and TSST-1 (20 ng/mL final concentration each). Cells were incubated for 90 h. Then, Alamar Blue (20 uL/well) (Invitrogen, Cat DAL1100) was added for 6 h, and the plates were read with a fluorescence microplate reader at 546/580 nm (excitation/emission). For PBMC proliferation, cells were plated and activated as above but incubated for only 16 h prior to addition of Alamar Blue. Plates were read after 6 h.
As usually defined, the AC50 is the concentration at which the activity in the assay is half-maximal. As to `CCCCC(CC)COC(=O)C=Cc1ccc(OC)cc1` (stereo not given), the outcome was inactive and the half-maximal activity concentration (AC50) was 31.7 µM (active). As to `Cc1c(C(N)=O)cc([N+](=O)[O-])cc1[N+](=O)[O-]`, the outcome was inactive. Still for that read-out and setting: next, `CN(C)Cc1cc(C(C)(C)C)c(O)c(C(C)(C)C)c1`: “inactive”; `CCCCCCCCCC/C=C/C1CC(=O)OC1=O` (stereo not given): “inactive”. Same read-out and setting: next, `Oc1cccc2ccccc12`: “inactive”. Regarding `O=[N+]([O-])c1cc(S(=O)(=O)Nc2ccccc2)ccc1Nc1ccccc1`, the result was inactive and the AC50 was 32.6 µM (active). For the compound `CCCCCCC(O)CCCCCCCCCCC(=O)OC` (stereo not given), the result was inactive.

For the compound `CC(C)C1OCCN1CCOC(=O)NCCCCCCNC(=O)OCCN1CCOC1C(C)C` (stereo not given), the result was inactive and the AC50 was 33 µM (active). In the case of `COC(=O)/C=C\C(=O)OC`, the outcome was inactive. With `CN(C)c1ccc(C(c2ccccc2)c2ccc(N(C)C)cc2)cc1`, the half-maximal activity concentration (AC50) was 5.36 µM (active). Turning to `Cc1cc(-n2nc3ccc(Cl)cc3n2)c(O)c(C(C)(C)C)c1`, the outcome was inactive. Consider `COc1ccccc1Oc1c(NS(=O)(=O)c2ccc(C(C)(C)C)cc2)nc(-c2ncccn2)nc1OCCO`, for which the outcome was inactive. The same measure, in the same setting: next, `C1CN(CCOCCN2CCOCC2)CCO1`: “inactive”. As for `CCCCCCCCCCCCCCCCCC[N+](C)(C)C`, the AC50 is 1.23 µM (active). On to `O=C(C(=O)c1ccccc1)c1ccccc1`, for which the result was inactive.

Take `CC[N+](CC)(CC(=O)Nc1c(C)cccc1C)Cc1ccccc1`: the result was inactive. On the same count and under the same terms, next, `CC[N+](CC)(CC(=O)Nc1c(C)cccc1C)Cc1ccccc1` (tested in a mixture with another compound): “inactive”; `CCC(C)=NO`: “inactive”.

Consider `CCCCCCCCCCC1CO1` (stereo not given), for which the AC50 was 34.7 µM (active). On the same count and under the same terms, next, `OC(C(F)(F)F)(C(F)(F)F)C(O)(C(F)(F)F)C(F)(F)F`: 30 µM (active) and 20.5 µM (active). As for `COc1ccc(C(=O)c2ccccc2O)c(O)c1`, the result was inactive.

Turning to `CN(C)CCC(c1ccc(Cl)cc1)c1ccccn1` (stereo not given), the outcome was inactive. The same measure, in the same setting: next, `Cc1cccnc1`: “inactive”.

Take `CCC[Si](OC(C)=O)(OC(C)=O)OC(C)=O`: the result was inactive.

Consider `COc1cc(CNC(=O)CCCC/C=C/C(C)C)ccc1O`, for which the outcome was inactive. Regarding `CC(C)CC(=O)CC(C)CC(C)C` (stereo not given), the AC50 is 32.6 µM (active). As for `Sc1nc2ccccc2s1`, the result was inactive.
